Drawing on PubChem BioAssay AID720697 (Broad Institute, 2013), this text covers outcome for two compounds.

Entries with a potency or affinity are not part of this list. Inconclusive results are not listed. Active and inactive are the calls of the source.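 The calls were made as follows: active = signal loss with fitted half-maximal concentration at or below twice the top valid tested dose in every test run; inconclusive = runs disagree, flat 30 to 70% signal loss, or poor fit; inactive = all runs flat, opposite direction, or potency beyond limit.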

The nature of this test: HEK293T cytotoxicity, dose response, cytotoxicity control for miR-122 modulator project, cell-based, inhibitor set, cherry-pick, set 2 (AID 720697). To be noted: HEK293T viability, CellTiter-Glo luminescence, 48 h; series mostly up to 26 µM.

`COc1ccc2c(c1)c(CCN)c(C)n2Cc1ccccc1`: the outcome was inactive.

Take `COc1ccc(C2SCC(=O)Nc3c2c(=O)[nH]n3C2CCCCCC2)cc1` (configuration not stated): the call was inactive.
